Compound activity as filed in PubChem.
A selection: hits, their analogues and other compounds. The true share with any hit is near 2.2%.
FBPA Giardia inh – inhibitors of Giardia lamblia fructose-1,6-bisphosphate aldolase. A8B2U2. purified Giardia FBPA. Potency, µM (titrated, usually from 59.6 µM), without a hit: top-dose activity, negative = inhibition, most hits filed as inhibitors. 290,000 compounds, 0.71% hits; active = well fitted inhibition curve with a large enough effect; inconclusive = small, poorly fitted or top-dose-only effect, or effect the other way; also: nearly all actives have a fitted effect of over 55% in size
Target sequence (A8B2U2 whole entry, looked up): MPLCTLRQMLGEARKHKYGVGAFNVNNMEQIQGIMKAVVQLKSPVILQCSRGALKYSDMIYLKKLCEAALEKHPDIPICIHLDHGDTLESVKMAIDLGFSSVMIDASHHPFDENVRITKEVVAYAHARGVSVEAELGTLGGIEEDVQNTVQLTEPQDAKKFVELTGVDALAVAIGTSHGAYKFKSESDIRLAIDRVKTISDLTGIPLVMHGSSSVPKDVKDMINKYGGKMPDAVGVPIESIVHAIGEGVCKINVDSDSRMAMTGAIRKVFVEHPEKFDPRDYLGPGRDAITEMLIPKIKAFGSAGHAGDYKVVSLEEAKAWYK
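40 nM FBPA preincubated 10 min at RT with compound (up to 57.5 uM final), then substrate plus GAPDH/TPI/NAD/arsenate coupling and diaphorase/resazurin added. Fluorescence read after 20 min at RT, 525/598 nm.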
VACV mCherry inh – vaccinia inhibition (mCherry reporter); Vaccinia virus mCherry reporter infection, fluorescence; Potency, µM (series often up to 36.5 µM), for the others: at the top dose activity change, negative = inhibition, actives largely listed as inhibitors; 310,000 compounds, 0.63% hits; calls by dose curve; tested in A549 cells; also: nearly all actives have a fitted effect of over 35% in size
FMDV inh – antivirals against foot and mouth disease virus; FMDV antiviral cell-based qHTS; Potency, µM (titrated, usually from 57.9 µM), for the others: top-dose activity change, negative = inhibition, hits mostly inhibitors; 410,000 compounds, 1.2% hits; calls by dose curve; tested in HEK293T cells; also: read-out not given here; nearly all actives have a fitted effect of over 45% in size
VACV Venus inh – inhibitors of vaccinia virus (Venus reporter); Vaccinia virus Venus reporter expression, fluorescence; Potency, µM (top dose mostly 36.5 µM), without a hit: top-dose activity change, negative = inhibition, most hits filed as inhibitors; 330,000 compounds, 0.46% hits; AID 720580; calls by dose curve; tested in A549 cells; also: nearly all actives have a fitted effect of over 30% in size
* = called active by the depositor; i = inactive; u = inconclusive; x = no result shown; ! = not active in a repeat; [ ] = dose if it differs, or a comment. % is scaled to controls: 0 for no effect and ±100 for the full control effect; potency is read from the fitted curve at half-maximal effect.

SMILES | FBPA Giardia inh | VACV mCherry inh | FMDV inh | VACV Venus inh
Cc1cc(=O)oc2c(O)c(O)ccc12 | 7.06µM* | u | -1.7% | -5.5%
O=P1(O)Oc2c(c(-c3ccccc3)cc3ccccc23)-c2c(-c3ccccc3)cc3ccccc3c2O1 | 8.7% | x | x | x
O=C1C(=O)C(c2ccc(O)cc2O)Oc2cc(O)cc(O)c21 (stereo not drawn) | x | 28.9% | x | 3.8%
Cc1ccc(C)c(N2CCN(C(=O)C3CCN(Cc4nc(-c5cccc(Cl)c5)oc4C)CC3)CC2)c1 | x | u | 20µM* | u
Cc1nc2sccn2c1CN1CCC2(CC1)CC2C(=O)Nc1ccc2c(c1)OCO2 (stereo not drawn) | x | -14.5% | -6.4% | -9.1%
CCOC(=O)c1ccc(N2C(=O)c3[nH]nc(-c4ccc(C)cc4)c3C2c2ccc(O)cc2)cc1 (stereo not drawn) | x | -29.3% | 31.6µM* | -24.8%
CCCCOC(=O)Cn1c(=O)n(CC(=O)OCCCC)c2ccccc21 | 5.5% | x | -19.2% | -1.4%
CC(C)C(=O)Nc1ccc(/C=C2\C=Cc3ccccc32)cc1 | x | 35.2% | x | -8.5%
COc1cc(O)ccc1CN1CCc2nnc(C(C)NC(=O)c3cc(F)ccc3F)n2CC1 (stereo not drawn) | x | i | -19.5% | -10.4%
COc1ccc(C2C3=C(CC(C)(C)CC3=O)Oc3ncn(Cc4ccco4)c(=N)c32)cc1 (stereo not drawn) | 12.9% | x | 28.2µM* | x
Clc1ccc2nnnc(-c3ccccc3)c2c1 | 7.0% | 12.6µM* | u | 12.6µM*
CCOC(=O)C(CC)(CC)C(=O)/C=C/c1cccc(Br)c1 | x | u | 22.4µM* | -26.1%
C=C1CC(Cn2cc(Br)c(=O)[nH]c2=O)(c2ccc(-c3ccccc3)cc2)OC1=O (stereo not drawn) | x | 2.82µM* | u | 7.94µM*
COc1ccccc1C1CN(Cc2c(C)nc3sccn23)Cc2ccccc2O1 (stereo not drawn) | x | -12.3% | 7.2% | 1.1%
COc1ccc(S(=O)(=O)N(CC(=O)Nc2ccc(OC)cc2OC)c2ccc(Cl)cc2)cc1 | x | -23.9% | 3.16µM* | -18.4%
Cc1nnc(SCC2=C(C(=O)O)N3C(=O)C(NC(=O)Cn4nc(C(F)F)c(Cl)c4C)C3SC2)s1 (stereo not drawn) | 3.97µM* | 0.2% | 16.6% | -4.4%
COc1ccc(NC(=S)N(CCCN2CCN(C)CC2)Cc2cccs2)cc1 | 5.1% | -12.8% | 9.4% | -3.9%
C#CCN(C[C@@H]1[C@@H](OC(=O)NC2CC2)[C@@H](OC(=O)NC2CC2)Cn2c(=O)n(CCCCCC)c(=O)n21)S(=O)(=O)c1ccc(C)cc1 | x | i | u | u
CN(C)S(=O)(=O)c1ccc(C(=O)OCC2COC(C)(C)O2)cc1 (stereo not drawn) | 9.5% | 11.2% | -13.6% | -1.0%
COc1cc(NC(=O)N2CCc3nc(NCc4cccc(Oc5ccccc5)c4)ncc3C2)cc(OC)c1OC | x | 10µM* | u | u
COc1ccc(CSCC(=O)N/N=C/c2ccc(OCC(=O)NCc3ccco3)cc2)cc1 | 4.2% | x | u | -28.3%
COc1ccccc1N1CCN(C(=O)c2ccc3nc(-c4ccco4)c(-c4ccco4)nc3c2)CC1 | 0.8% | 11.2µM* | u | u
CO[C@H]1[C@H](NC(=O)c2ccsc2)c2ccccc2C12CCN(Cc1ccc3c(c1)OCO3)CC2 | x | -17.7% | -2.8% | -7.7%
CC(CNc1ccccc1O)C(=O)O (stereo not drawn) | u | 4.47µM* | -15.7% | 89.1µM*
Cc1cccc(N2CCN(C(=O)c3cc4c(=O)n(C)c5ccccc5c4n3C)CC2)c1C | -3.6% | u | 31.6µM* | -23.5%
SMILES | FBPA Giardia inh | VACV mCherry inh | FMDV inh | VACV Venus inh
Cc1ccc(S(=O)(=O)N(C)C)cc1NC(=O)C(C)NC(C)c1cccs1 (stereo not drawn) | 4.2% | -27.6% | -26.2% | -13.5%
O=C1OCC2OC(O)C(O)C(O)C2OC(=O)c2cc(O)c(O)c(O)c2-c2c(O)c(O)c3oc(=O)c4c(c(O)c(O)c5oc(=O)c2c3c54)-c2c1cc(O)c(O)c2O (stereo not drawn) | 3.97µM* | x | x | x
O=C1NC(=O)C(=Cc2ccccc2[N+](=O)[O-])C(=O)N1 | x | -0.4% | -10.5% | 3.2%
C[C@@](N)(Cc1ccc(O)c(O)c1)C(=O)O | 22.3µM* | i | -6.5% | -9.2%
O=C(Oc1nsnc1N1CCOCC1)N1CCCC1 | x | x | -8.0% | x
C=CCN=C1NN=C(c2ccc3c(c2)OCCO3)CS1 | -23.5% | u | 8.91µM* | -16.0%
C[n+]1ccc(/C=C/c2cc[n+](C)c3ccccc23)c2ccccc21 | x | u | x | 10µM*
CC(=O)n1cc(N(C(=O)CCl)c2ccc(C)cc2)c2ccccc21 | -1.0% | -10.1% | 14.1µM* | -19.1%
Cn1ccc(C(=O)NCC2CCC3(CCN(Cc4ccc(F)cc4F)CC3)O2)n1 (stereo not drawn) | x | i | u | -10.7%
O=[N+]([O-])c1cccc2nc3ccccc3c(NCCCn3ccnc3[N+](=O)[O-])c12 | x | 2.82µM* | 14.1µM* | 1.41µM*
COc1ccccc1CNc1nc(NCc2ccccc2F)c2sccc2n1 | x | -11.1% | 28.2µM* | -26.2%
CCOc1ccc(C=Nc2ccc(/C=C/c3ccnc4ccccc34)cc2)cc1OCC | x | 19.7% | x | -9.3%
COc1ccc(/C=N/NC(=O)c2ccoc2C)cc1COc1ccc(Cl)cc1 | 10.3% | u | 22.4µM* | -38.4%
O=C(NC[C@@H]1CCCN2CCCC[C@H]12)c1cnn(-c2nccc(-c3cc4ccccc4o3)n2)c1C1CC1 | x | -22.2% | -7.4% | -11.8%
CC(=O)O[C@H]1CC[C@]2(C=O)C3CC[C@]4(C)[C@@H](C5=CC(=O)OC5)CC[C@]4(O)C3CC[C@]2(O)C1 (stereo partly drawn) | 0.0% | x | x | x
Nc1nc(=S)c2ncn(C3OC(CO)CC3O)c2[nH]1 (stereo not drawn) | x | -18.3% | -13.9% | -11.7%
Cc1cnc(C)c(Nc2nc(C(N)Cc3ccc(C(F)(F)F)cc3)cs2)n1 (stereo not drawn) | x | 11.2µM* | -27.0% | u
COc1ccc2nc(-c3ccc(N(C)C)cc3)sc2c1 | -2.4% | x | x | x
Cc1ccc(S(=O)(=O)Nc2ccc3c(c2)C(=O)N([C@H](C)CO)C[C@H](C)[C@@H](CN(C)Cc2ccc(-c4ccccc4)cc2)O3)cc1 | x | u | u | 10µM*
CN(CC(=O)Nc1ccccc1Br)C(=O)c1ccccc1OCc1ccc(Cl)cc1 | x | 0.1µM* | u | -34.6%
COC(=O)C1=CN(c2ccc(C(C)(C)C)cc2)C(N)=C(C#N)C1c1cccc2ccccc12 (stereo not drawn) | x | 8.91µM* | -4.0% | -12.2%
Cn1nc(C(C)(C)C)cc1C(=O)N1CCCCC1c1cc(C(=O)Nc2ccc(F)c(Cl)c2)no1 (stereo not drawn) | x | -17.6% | 25.1µM* | u
c1cnc(N2CCN(Cc3c[nH]c4ccccc34)CC2)nc1 | 4.2% | x | u | 12.6µM*
CC(=NNC(=S)N1CCCCC1)c1ccccn1 | x | 4.47µM* | u | 10µM*
NCCCC[C@H](NC(=O)[C@@H]1CCCN1C(=O)[C@@H](N)CCCN=C(N)N)C(=O)N1CCC[C@H]1C(=O)N[C@@H](CCC(N)=O)C(=O)N[C@@H](CCC(N)=O)C(=O)N[C@@H](Cc1ccccc1)C(=O)O | 1.7% | x | x | x
Cc1ccccc1OCc1nnc(SCc2cc(=O)[nH]c3ccccc23)n1-c1ccccc1 | 3.5% | u | -23.0% | u
